Test results reported in PubChem BioAssay AID588342 (National Center for Advancing Translational Sciences (NCATS), 2011).
In all, about 360,000 compounds went through this assay and about 25,000 (6.9%) were called active. Roughly 9% stayed inconclusive and do not appear here. The call rests on the fitted dose curve; in most records, active means well fitted inhibition curve with a large enough effect; inconclusive means small, poorly fitted or top-dose-only effect; inactive means flat fitted curve, though single readings scatter. What follows is part of a selection rich in actives, with near analogues and random picks from the rest. A call without a number means that no potency is given here.

These compounds were tested against Luciferin 4-monooxygenase (Photinus pyralis) (UniProt P08659) (assay: qHTS profiling assay for firefly luciferase inhibitor/activator using purifed enzyme and Km concentrations of substrates (counterscreen for miR-21 project)). Conditions: purified FLuc, luminescence inhibition; series mostly up to 57.5 µM.
Chain of Luciferin 4-monooxygenase (Photinus pyralis) (P08659 whole entry, looked up): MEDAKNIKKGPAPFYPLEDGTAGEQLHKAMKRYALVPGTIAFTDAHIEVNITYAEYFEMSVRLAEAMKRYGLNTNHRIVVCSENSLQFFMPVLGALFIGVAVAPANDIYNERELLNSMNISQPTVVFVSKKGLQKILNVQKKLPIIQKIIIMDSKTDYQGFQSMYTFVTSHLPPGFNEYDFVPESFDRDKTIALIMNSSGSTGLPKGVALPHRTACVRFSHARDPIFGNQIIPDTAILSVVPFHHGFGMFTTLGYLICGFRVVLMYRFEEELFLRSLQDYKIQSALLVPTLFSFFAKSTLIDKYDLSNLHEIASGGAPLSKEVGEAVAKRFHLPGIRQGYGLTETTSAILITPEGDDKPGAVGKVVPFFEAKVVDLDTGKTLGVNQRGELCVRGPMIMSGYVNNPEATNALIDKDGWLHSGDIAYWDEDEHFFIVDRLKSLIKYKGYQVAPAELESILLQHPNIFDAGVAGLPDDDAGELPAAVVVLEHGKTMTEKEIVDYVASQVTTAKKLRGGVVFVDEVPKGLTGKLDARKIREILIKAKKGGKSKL
How it was run: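 Purified P. pyralis luciferase (10nM final) with 10uM D-luciferin and 10uM ATP (Km levels) in 50mM Tris acetate pH 7.5, 10mM Mg acetate, 0.01% Tween-20, 0.05% BSA; qHTS 6-point titration, ~60 µM downward; luminescence read.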
Further: nearly all actives have a fitted effect of over 55% in size.
Potency means the concentration at half of the fitted maximal effect.

Compound | Potency
CCN(CC)C(CNC(=O)CSc1nnnn1-c1cccc(F)c1)c1ccco1 (stereo not drawn) | inactive
Cc1ccn(CCC(=O)N2c3ccccc3CC2C)n1 (stereo not drawn) | inactive
CC(=O)Nc1ccc(NC(=O)CSc2nnnn2C2CCCCC2)cc1 | inactive
Cc1cc2c(cc3c(SCc4cccc(Cl)c4)nnc(C)n32)o1 | inactive
COc1cc(OC)c(NC(=O)N2CC3CCCN3c3ccccc32)cc1Cl (stereo not drawn) | inactive
COc1ccc(-c2onc(C)c2C)cc1S(=O)(=O)NCc1cccs1 | inactive
CCOc1cc(/C=C2/C(=N)N3OC(C)=CC3=NC2=O)ccc1OC | inactive
CCCCn1c(N)c(N(CC)C(=O)c2ccc(N(C)S(=O)(=O)c3ccc(C)cc3)cc2)c(=O)[nH]c1=O | inactive
COc1ccc(-c2cc(C(=O)n3cnc4ccccc43)c3ccccc3n2)cc1 | 5.36 µM (active)
Oc1ccc(-c2nncn2-c2ccccc2)cc1 | inactive
COc1ccccc1N1CCN(C(=O)CSc2ncnc3c2cnn3-c2ccc(C)c(C)c2)CC1 | 8.49 µM (active)
COc1ccc(CCNC(=O)Cn2c(=O)n(-c3ccccc3)c(=O)c3c(C)c(C)sc32)cc1OC | inactive
CC(=O)Nc1ccc(S(=O)(=O)Nc2ccc(N3CCOCC3)c(F)c2)cc1 | inactive
Cn1c(=O)nc2n(-c3ccc(Br)cc3)c3cccc(Cl)c3cc-2c1=O | inactive
Cc1nonc1C1CCCN1C(=O)c1cc(COc2cccc(C(F)(F)F)c2)on1 (stereo not drawn) | inactive
CCCCN(C(=O)C1CCC1)c1c(N)n(Cc2ccccc2)c(=O)[nH]c1=O | inactive
Cc1ccc(SCC(=O)Nc2ccc3c(c2)OCCO3)cc1 | 6.75 µM (active)
COc1ccc(/C=C2/C(=O)OCc3cc(OC)c(OC)cc32)c(OC)c1 | 12 µM (active)
O=C(Nn1cnc2ccccc2c1=O)c1ccc([N+](=O)[O-])cc1Cl | inactive
NC(=O)C1CCN(C(=O)c2cccc(NC(=O)c3nsc4ccccc34)c2)CC1 | 12 µM (active)
CCOC(=O)c1sc(NC(=O)c2sc(C)nc2C)nc1C | 6.01 µM (active)
O=C(c1c(Cl)cccc1Cl)N1CCN(c2cccc3[nH]ccc23)CC1 | inactive
CCc1cc2c(cc3c(=O)n(CC(=O)N4CCN(c5cc(Cl)ccc5C)CC4)nc(CC)n32)s1 | inactive

Compound | Potency
C=CCn1c(SCC(=O)Nc2ccc(NC(C)=O)cc2)nc2sc(C)c(C)c2c1=O | inactive
CN(CC(=O)Nc1cccc(C(F)(F)F)c1)S(=O)(=O)c1cccs1 | inactive
COc1ccc(C(=O)NC2CCN(C(=S)NCCc3ccccc3)CC2)cc1 | inactive
COc1cc2ccccc2cc1C(=O)Nc1nc(C)c(C(C)=O)s1 | 4.78 µM (active)
O=c1c2ccccc2ncn1CCCCOc1ccccc1F | inactive
O=C(Nc1ccncc1)c1c(F)cccc1F | inactive
COc1ccc(C2(Nc3cccc(F)c3)C(=O)c3ccccc3C2=O)cc1 | inactive
Cc1ccc(NC(=O)Nc2ccc3oc(C)nc3c2)cc1 | 1.2 µM (active)
O=C(N/N=C/c1cccc(OC(=O)c2ccc([N+](=O)[O-])cc2)c1)c1cccnc1 | inactive
COc1ccc(-c2nc3scc(CCNS(=O)(=O)c4cc(F)ccc4OC)n3n2)cc1OC | inactive
COc1cccc(-c2cc(C(=O)N3CCN(c4ccccc4OC)CC3)no2)c1 | inactive
Cn1c(-c2ccc(F)cc2)cc2onc(-c3ccccc3Cl)c2c1=O | 2.13 µM (active)
COc1cc(OC)cc(C(=O)NCC(=O)N2CCCCCCC2)c1 | inactive
COc1cc(OC)cc(-c2c(-c3cccs3)c3cc(-c4ccc(OC)nc4)ccc3n2C)c1 | inactive
Cc1csc2nc(COc3ccc(NC(=O)COc4ccccc4)cc3)cc(=O)n12 | inactive
Cc1nc2nc(SCC(=O)NC3CCC(C)CC3)nn2c(C)c1Cc1ccccc1Cl (stereo not drawn) | inactive
O=C(OCC(=O)N1CCCCCC1)c1cnc(Cl)c(Cl)c1 | inactive
Cc1cc(C)c(NC(=O)CN2C(=O)c3cccnc3Oc3ccc(Cl)cc32)c(C)c1 | inactive
COc1ccc(-c2noc(CN(C)S(=O)(=O)c3ccc(C)cc3)n2)cc1 | inactive
CSc1ccccc1OCc1cc(C(=O)N2C[C@H]3CC[C@H]2C3)no1 | 10.7 µM (active)
CCCN1CN=C(NS(=O)(=O)c2ccc(NC(C)=O)cc2)NC1 | inactive
COc1ccc(CNC(=O)COCc2cc(-c3cccs3)on2)cc1OC | inactive
O=C(Nc1ccc(C(F)(F)F)cc1)c1cccc(-n2cnnn2)c1 | inactive

Compound | Potency
CN(CC(=O)Nc1ccc(F)c(F)c1F)C(=O)Cn1cnc2c1c(=O)n(C)c(=O)n2C | inactive
Cn1c2c(c(=O)n(C)c1=O)C(c1cccc([N+](=O)[O-])c1)Nc1ccccc1O2 (stereo not drawn) | inactive
Cc1cc(C)cc(Nc2ncnc3onc(-c4ccc(F)cc4)c23)c1 | inactive
CCN(CCCNC(=O)c1cc(Nc2ccc(OC)cc2)nc2ccccc12)c1cccc(C)c1 | inactive
COc1ccc(C(=O)NCc2nnc(SCCOc3ccccc3)n2C)cc1 | inactive
O=C(/C=C/c1ccccc1)c1ccccc1O | 3.38 µM (active)
CCOC(=O)c1c(S(=O)(=O)N2CCCC(C(=O)NCc3ccc(F)cc3)C2)c(C)n(CC)c1C (stereo not drawn) | inactive
COc1ccccc1CN1CCC(CNC(=O)c2cnn(-c3ccccc3Cl)c2C2CCN(C(=O)OC(C)(C)C)CC2)CC1 | inactive
COc1ccc2c(c1OC)C(=O)N(c1ncn[nH]1)C2 | inactive
CCC(=O)Nc1ccc2nc(SCC(=O)N3CCc4ccccc43)sc2c1 | inactive
CCC1=Nc2cc(C(=O)NCCCOC(C)C)ccc2Sc2ccc(C)cc21 | inactive
COc1ccccc1OCCCn1c(-c2ccc(Cl)cc2)nc2ccccc2c1=O | inactive
O=S1(=O)CCC(NC(=S)SCc2ccccc2Br)C1 (stereo not drawn) | inactive
Cc1ccc(OC(=O)c2cc3ccccc3o2)cc1 | 0.757 µM (active)
Nc1nc(SCC(=O)Nc2ccc(Cl)c([N+](=O)[O-])c2)n[nH]1 | inactive
CCOC(=O)C1C(=O)C=C(c2ccc(OC)cc2)CC1c1ccco1 (stereo not drawn) | 13.5 µM (active)
CC1(C)O[C@@H]2[C@H](O1)[C@@H](COS(=O)(=O)O)O[C@H]2n1ccc(=O)[nH]c1=O | inactive
Cc1ccc(Cl)cc1-n1ncc2c(N3CCC(C(N)=O)CC3)ncnc21 | inactive
COc1ccc(-c2nn3c(=O)cc(CN4CCN(C(=O)c5ccc(OC)c(OC)c5)CC4)nc3s2)cc1 | inactive
O=C(CN1CCOCC1)Nc1c(Cl)cc(Cl)cc1Cl | inactive
CC1CCCC(C)N1C(=O)CSc1nnnn1C1CCCC1 (stereo not drawn) | inactive
CCC(=O)Nc1ccc(C(=O)Nc2cccc(OC)c2)cc1 | 23.9 µM (active)
